Over roughly 59,000 sequences, the read-out has its median near -0.00055; the lowest 2% begin near -2. This excerpt belongs to a sample that is enriched for the lowest values.

The experiment is described as follows: Identification of proteins required for the processing of the EWS-FLI1 nascent transcript.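 Also: robust z of luciferase light less the median z of siRNAs with the same seed.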 Particulars: TC32 Ewing sarcoma NR0B1-luc vs CMV-luc (EWS-FLI1 target promoter against control promoter), 48 h; screened at 20 nM (by protocol). In short, it runs like this: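 Genome-wide siRNA screen (Ambion v4.1, three siRNAs per gene, 20 nM final, RNAiMax) in Ewing sarcoma TC32 cells carrying NR0B1-promoter or CMV-promoter luciferase; OneGlo luciferase read 48 h post-transfection. Data normalized, z-score-MAD transformed and seed-adjusted.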
Turning to UUCCUGAGUUCUUUCGUCC against DYRK1B, the seed-corrected z-score is -0.484.
To AAAGGAGCAUAAAUUUAGU against LOC400867 belongs 2.06; to AUGGUGAUCAUGGGACUGC against BEST1, -3.4.
With AUAGGCAAGAGUGACAAGC against CNGB3, the seed-corrected z-score was found to be 0.169.
In turn, UGCAUGUCGGGAUAGUUGC against GRIN2D returned a seed-corrected z-score of 0.123.
On to AGAUGUGAUAGUGCUCUGG against TMEM52B, for which the seed-corrected z-score was -2.02.
With UAGAAAUCUACAAUCUUGU against NR2C2AP, the seed-corrected z-score was -0.785.
To UUGUUGAAAUGGAACUCCU against HOXB1 belongs 0.384; to UCUUGUCCAAGACUCCUUC against SMTN, -0.516; to UUAGUCUUCCCGGAUUGCC against ADAR, 0.696.
To AUAUGAUUAGGUAGGUUUG against GDPD2 belongs 0.805; to UCUGGUUAUCAGAAAACCC against PCNP, 0.114.
With AUCUUGGACAGUAUCAGCC against IQCF1, the seed-corrected z-score was -2.36.
UUCAUGACUCUUGCAUUCC against ZNF473 had a seed-corrected z-score of -0.227.
On to UGUCUAACAAAUGUGGAGC against ZNF548, for which the seed-corrected z-score came to 0.841.
In turn, UUUCAGAUCAUACUCGCCG against VPS33B yielded a seed-corrected z-score of 0.89.
For AAUGAAGCAGUUCAUAAGC against ST3GAL6, the seed-corrected z-score worked out at 0.107.
With AUCCUUGUACAUGCAGUCC against ELL, the seed-corrected z-score is -2.16.
For the sequence UACCUUAACCAUCCGAUGC against WDR6, the seed-corrected z-score is 0.132.
The same measure for UGGAUUGUCAACACCAAUG against CCT2: -0.17; for UGACUGACAACUUCUGGAU against PAK6: -0.344; for UACGAUAUUGUUGCUACAG against SLIT2: -0.0537.
The same measure for UAGCUGUCGAACACCCAGG against PDDC1: 1.63; for UUGACGGUAAUAUCUGUCC against SMU1: -3.14; for UUGUGAGCCGACAGGAUGC against PYCR2: -0.604.
With UCGGUGUUCACGUAGCCCU against SYNGR3, the seed-corrected z-score is -0.68.
UCUAGUAACUCCAUAAGUU against NAA20 displayed a seed-corrected z-score of 0.8.
Consider UGGAGUUCUUAUAAAAUGC against C15orf43, for which the seed-corrected z-score is -0.277.
To UUAGCUGCAUGAUACCAGG against FAM151B belongs -2.3.
The same measure for AACGUAAUAAAAGUCUUGC against SERHL: 0.571; for UAUGCACAAAGUUUGUGGG against CDC42SE2: -0.65; for AUGACUUUUAGUGUAAUCC against LOC439994: -2.2.
To UAUACACCAAUGUCGGUCC against KDM5A belongs 0.142; to UUUCAUAUGUGAAUCCUCC against TCN2, 0.641.
Consider UCCAAGUUCACGAAGAUUU against MMD, for which the seed-corrected z-score was 0.344.
The same measure for UUCUGGAUAAACAUAUUCC against MCU: -0.133; for UUCGUUAUCUAUUUCCACC against CASC5: -1.38.
For the sequence UGGUAUAUAAGGGAUGAGC against ZNF611, the seed-corrected z-score was -2.07.
For the sequence UCUCUAAAAGGUGUCUUGC against SH3RF2, the seed-corrected z-score is 0.606.
To UGAGUUGAAGGUCUGCCCG against MPND belongs -0.48; to UGCUUUUUCAUGGACCACC against SOD1, -3.09; to UUUUGGACAGGACCGUUGG against SEC24A, 0.282.
On to AAAUUAAUCUUCUUCAUUC against COX17, for which the seed-corrected z-score was 0.109.
UAAGGUUCUCCCUCACAGC against JAKMIP2 gave a seed-corrected z-score of -0.785.
The sequence UGACUUCACCCAGAAGCAC against SLC25A41 had a seed-corrected z-score of -0.697.
Consider UCAAUUUUGAGUCCAUUGG against ANKRD46, for which the seed-corrected z-score was 0.911.
UAGGGAUUCCCUGUAGUUC against COLEC10: the seed-corrected z-score was 1.57.
To UCCGGUAAGACAUUCUCUG against EAPP belongs 0.402.
Regarding UUGAUUUCCACGUUGCAUC against SLC10A2, the seed-corrected z-score was -2.5.
As to UACAUAGUAAACUCGCCCG against ITCH, the seed-corrected z-score is 0.22.
Turning to UGGGAUCUCAGCUGUAUCC against XAGE1E, the seed-corrected z-score was -2.37.
UAAAAUACCCACGUGGUUC against TMEM150A yielded a seed-corrected z-score of 0.686.
The same measure for AAUCUAACUGCAUUCGUUG against RSBN1L: 0.409; for AAAGAGAUAAUGUUCCUCC against FAM180B: 0.869; for UCCUGGAUACGCAACUUGA against C2orf68: -0.63.
For the sequence AUAGGUCUGACUCAGCUGC against CCDC155, the seed-corrected z-score was -2.23.
As to AUAGAAAACACCAAGAUUA against TMEM63A, the seed-corrected z-score was 0.279.
To UGUCUGUUUGUUGAAACUC against APOA5 belongs -0.451; to UCUUUGAGCAGCUUCCAGC against SOX4, -5.6.
Sequence UACACUAGCAUUGCACUCC against ARHGEF19 showed a seed-corrected z-score of 0.989.
On to UCCGGAUACACUUCACUAC against ANXA6, for which the seed-corrected z-score turned out to be -0.467.
The same measure for AUUGUAUCCUGCUGAGUCC against FOXJ2: -0.984; for AAAUCGAUGAGAAACCUGC against KAT6A: 0.325.
To UUCUUUUUCAAACAGCUCU against ISY1 belongs -1.17.
To UACUACACUAUUCUUCAGG against TADA1 belongs -0.3; to AUCUUGGUGAUUUCGCGGC against NDN, -2.11; to UUCAUUUGCUCGAUGGUUG against MAPK1, 1.09.
With AGGGUUGACAUGGAACUGC against FITM1, the seed-corrected z-score is 0.313.
To UUAGGGAAAGGUCCUCCUU against ELK1P1 belongs 0.104.
In the case of AUCUGUCUGAGUGCAAAUC against HIPK1, the seed-corrected z-score was -0.0595.
To UAAUCGAAAAACUUCAAUG against CLN5 belongs -0.147; to AGGGUAGAAAGAGUCGUCC against ANKRD33B, -2.3.
The same measure for UUCACCAUGACAGCCGAAG against RPL37AP8: -0.494.
To AUCGCUCCCAUAGUUCACC against KRT20 belongs -0.0454.
With UCCAUCGUCAAUGUUAUCC against HNRNPH3, the seed-corrected z-score is -5.45.
UCACUUCCUAUUCCCAUGG against PALM3 gave a seed-corrected z-score of -1.4.
To UCGUGUAAAACAACAUGCG against AGMO belongs -0.652; to UUGUGGAACAUCAUGUCUU against ADCY6, 1.34; to UGAGGUUAGAGCACUGCAC against CCDC87, -0.47.
On to AACUGAACAUUUAUAGAGC against MTERF2, for which the seed-corrected z-score came out at 1.28.
Regarding UUGGGUACCUCAGUCCACG against SNRPD2P1, the seed-corrected z-score was -5.01.
UGCUGGGUCAGAUGUCUCC against ARHGAP9: the seed-corrected z-score is 0.0212.
For UUCUGGAUGUGGUAGGGCC against ACSBG1, the seed-corrected z-score was 0.963.
The same measure for UGAGUUUCUUCUCCGUUCU against C11orf97: -3.81.

Values taken from PubChem BioAssay AID1159506 (National Center for Advancing Translational Sciences (NCATS), 2015).
